Our source for the activation values is PubChem BioAssay AID504915 (The Scripps Research Institute Molecular Screening Center, 2011).

SMILES strings stand for the structures. The list shows a part of the results. A number with no mark means an inactive call. No stated cut-off is given here; in the data, active means activation above about 17%; inactive means the rest.

The target in this experiment is 5-hydroxytryptamine receptor 5A (Homo sapiens) (UniProt P47898). Kind of experiment: HTR5A agonists, retest of hits, confirmation, cell-based, luminescence (AID 504915).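 Further: 0% = cells with vehicle only and 100% = full reference agonist response.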 To be noted: HTR5A agonist cell assay, at 9.3 µM, stronger effect = higher value.
5-hydroxytryptamine receptor 5A (Homo sapiens), sequence (P47898 whole entry, looked up): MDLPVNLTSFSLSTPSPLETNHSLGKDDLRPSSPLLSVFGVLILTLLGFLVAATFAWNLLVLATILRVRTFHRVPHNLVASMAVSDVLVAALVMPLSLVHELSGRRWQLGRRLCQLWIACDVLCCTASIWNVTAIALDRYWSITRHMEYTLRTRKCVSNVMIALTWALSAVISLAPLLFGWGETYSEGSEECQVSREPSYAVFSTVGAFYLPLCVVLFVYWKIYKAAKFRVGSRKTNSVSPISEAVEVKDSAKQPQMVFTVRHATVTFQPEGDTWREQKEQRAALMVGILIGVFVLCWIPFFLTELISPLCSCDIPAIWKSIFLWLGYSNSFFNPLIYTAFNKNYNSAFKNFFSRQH

For the compound `CCCCCCCCCCCCn1ccc(=N)cc1`, the activation is 0.13%.
